Where “and” joins values, the source holds several entries; their conditions need not be identical. Equal entries are not always repeated. Inconclusive results are not listed. Calls of active or inactive are those of the source. Calls come from the whole dose curve; as a rule, active = well fitted curve in the direction sought with a large enough effect; inconclusive = small, poorly fitted or top-dose-only effect, or another doubt; inactive = no such curve, though single readings can be large; an effect the other way counts as inactive or inconclusive.
Key:
HEK293 = assay: Cytotoxic Profiling of Annotated Libraries Using Quantitative High-Throughput Screening (AID 1296008); conditions: Five cell lines viability, CellTiter-Glo ATP luminescence, 48-72 h; max response: active compounds read low; note: nearly all actives have a fitted effect of over 60% in size; note: potency is the fitted concentration of half-maximal effect; for max response: % is set by controls: 0 for no effect and ±100 for the full control effect
Procedure, shortened: (§1)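 Cytotoxicity was measured as CellTiter-Glo ATP luminescence, read after 10 min at room temperature. Compound treatment of the cells lasted 48 or 72 hr at 37 degrees Celsius in a qHTS format.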

MCC-13 = assay: qHTS assay to identify novel small-molecules to repurpose for Merkel cell carcinoma treatment (AID 1296009); conditions: MCC and control cell lines, CellTiter-Glo viability, 72 h; series mostly up to 46 µM; note: nearly all actives have a fitted effect of over 60% in size; note: potency is the fitted concentration of half-maximal effect
Procedure, shortened: (§2)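 72 hr, 37 degree celsius; NPC 8-pt / MIPE 11-pt dose response; compound pinned in DMSO; CellTiter-Glo, 10 min RT, luminescence; normalized to no-cell and DMSO controls.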

MCC-26 = assay: as above; conditions: MCC and control cell lines, CellTiter-Glo viability, 72 h; series mostly up to 46 µM
Procedure, shortened: as §2

MKL-2 = assay: as above; conditions: MCC and control cell lines, CellTiter-Glo viability, 72 h; series mostly up to 46 µM
Procedure, shortened: as §2

HaCat [1] = assay: Cytotoxic Profiling of Annotated Libraries Using Quantitative High-Throughput Screening (AID 1296008); conditions: Five cell lines viability, CellTiter-Glo ATP luminescence, 48-72 h; max response: active compounds read low; note: nearly all actives have a fitted effect of over 60% in size; note: potency is the fitted concentration of half-maximal effect; for max response: % is set by controls: 0 for no effect and ±100 for the full control effect
Procedure, shortened: as §1

KB-3-1 = assay: as above; conditions: Five cell lines viability, CellTiter-Glo ATP luminescence, 48-72 h; max response: active compounds read low
Procedure, shortened: as §1

HACAT [2] = assay: qHTS assay to identify novel small-molecules to repurpose for Merkel cell carcinoma treatment (AID 1296009); conditions: MCC and control cell lines, CellTiter-Glo viability, 72 h; at 44.8 µM (top of the series) unless noted; note: nearly all actives have a fitted effect of over 60% in size; note: potency is the fitted concentration of half-maximal effect
Procedure, shortened: as §2

WaGa = assay: as above; conditions: MCC and control cell lines, CellTiter-Glo viability, 72 h; series mostly up to 46 µM
Procedure, shortened: as §2

NIH3T3 [3] = assay: Cytotoxic Profiling of Annotated Libraries Using Quantitative High-Throughput Screening (AID 1296008); conditions: Five cell lines viability, CellTiter-Glo ATP luminescence, 48-72 h; max response: active compounds read low; note: nearly all actives have a fitted effect of over 60% in size; note: potency is the fitted concentration of half-maximal effect; for max response: % is set by controls: 0 for no effect and ±100 for the full control effect
Procedure, shortened: as §1

MKL-1 = assay: qHTS assay to identify novel small-molecules to repurpose for Merkel cell carcinoma treatment (AID 1296009); conditions: MCC and control cell lines, CellTiter-Glo viability, 72 h; series mostly up to 46 µM; note: nearly all actives have a fitted effect of over 60% in size; note: potency is the fitted concentration of half-maximal effect
Procedure, shortened: as §2

C33A = assay: Primary qHTS to identify gynecologic anti-cancer compounds using libraries of approved drugs and bioactive compounds (AID 1345084); conditions: Gynecologic cancer cell panel viability, ATPlite luminescence, 48 h; series mostly up to 57.5 µM; note: nearly all actives have a fitted effect of over 55% in size; note: potency is the fitted concentration of half-maximal effect
Procedure, shortened: (§3)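 ATP-based viability (ATPlite), 1,000 cells/well, 16 h pre-incubation, 48 h compound at 37 C, 5% CO2, 15 min RT before read.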

CAOV3 = assay: as above; conditions: Gynecologic cancer cell panel viability, ATPlite luminescence, 48 h; series mostly up to 57.5 µM
Procedure, shortened: as §3

UISO = assay: qHTS assay to identify novel small-molecules to repurpose for Merkel cell carcinoma treatment (AID 1296009); conditions: MCC and control cell lines, CellTiter-Glo viability, 72 h; series mostly up to 46 µM; note: nearly all actives have a fitted effect of over 60% in size; note: potency is the fitted concentration of half-maximal effect
Procedure, shortened: as §2

TAB109 = assay: qHTS profiling for inhibitors of Plasmodium falciparum proliferation (AID 504749); conditions: P. falciparum in erythrocytes, SYBR Green DNA, 72 h; series mostly up to 28.7 µM
Procedure, shortened: (§4)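 Infected RBCs, 0.3% parasitemia/2.5% Hct final; cpd 72 h, 37 C, 5% CO2; lysis buffer with saponin/triton/SYBR Green I, o/n RT dark; FI 485/535; norm. to artemisinin (0.29 uM) and DMSO.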

TAB165 = assay: as above; conditions: P. falciparum in erythrocytes, SYBR Green DNA, 72 h; series mostly up to 28.7 µM
Procedure, shortened: as §4

W2 = assay: as above; conditions: P. falciparum in erythrocytes, SYBR Green DNA, 72 h; series mostly up to 28.7 µM
Procedure, shortened: as §4

NIH3T3 [4] = assay: qHTS assay to identify novel small-molecules to repurpose for Merkel cell carcinoma treatment (AID 1296009); conditions: MCC and control cell lines, CellTiter-Glo viability, 72 h; at 44.8 µM (top of the series) unless noted; note: nearly all actives have a fitted effect of over 60% in size; note: potency is the fitted concentration of half-maximal effect
Procedure, shortened: as §2

Clc1cc(Cl)cc(CNc2ncncc2-c2ccc3c(c2)OCO3)c1
inactive: Potency (MCC-13) | Potency (MCC-26) | Potency (MKL-2)
active: Potency (HEK293) 20.9 µM

CC1(C)CCC2=C(O1)c1ccccc1C(=O)C2=O
inactive: outcome (HaCat [1]) | max response (KB-3-1) 7.27% | outcome (HACAT [2]) | Potency (MCC-26)
active: Potency (WaGa) 26.4 µM

c1ccc2c(-c3cnn4cc(-c5ccc(N6CCNCC6)cc5)cnc34)ccnc2c1
active: Potency (KB-3-1) 3.32 µM | Potency (MCC-13) 10.5 µM | Potency (MCC-26) 8.33 µM | Potency (MKL-1) 2.96 µM
inactive: max response (NIH3T3 [3]) -102%

NC(=O)c1cccc2[nH]c(-c3ccc([C@H]4CCCN4)cc3F)nc12
inactive: max response (KB-3-1) -3.95% | max response (NIH3T3 [3]) 0.71% | Potency (MCC-13) | Potency (MCC-26)
active: Potency (MKL-1) 20.9 µM | Potency (MKL-2) 2.35 µM | Potency (WaGa) 20.9 µM | Potency (C33A) 17.8 µM | Potency (CAOV3) 28.2 µM

COc1cccc2c1CCCC2CCCN1CCN(C2CCCCC2)CC1 (centres undefined)
inactive: max response (HaCat [1]) -16.8% | Potency (MCC-13) | Potency (MCC-26) | Potency (MKL-1)
active: Potency (HEK293) 14.8 µM

CNC(=O)c1ccccc1Sc1ccc2c(C=Cc3ccccn3)n[nH]c2c1
inactive: Potency (MCC-26)
active: Potency (HEK293) 14.8 µM | Potency (NIH3T3 [3]) 3.72 µM | Potency (WaGa) 11.8 µM

CN(C)Cc1ccc(-c2nc3cccc4c3n2CCNC4=O)cc1
inactive: max response (HaCat [1]) -6.01% and -9.35% | max response (NIH3T3 [3]) -8.05% and -9.14% | Potency (MCC-13) | Potency (MCC-26) | Potency (MKL-1) | Potency (UISO) | Potency (WaGa) | Potency (C33A) | Potency (CAOV3)

CO[C@H]1C=CO[C@@]2(C)Oc3c(C)c(O)c4c(O)c(c5c(c4c3C2=O)NC2(CCN(CC(C)C)CC2)N=5)=NC(=O)C(C)=CC=C[C@H](C)[C@H](O)[C@@H](C)[C@@H](O)[C@@H](C)[C@H](OC(C)=O)[C@H]1C
inactive: Potency (C33A) | Potency (CAOV3)

NS(=O)(=O)c1ccc(NC2=CC(=O)c3ccccc3C2=O)cc1
inactive: outcome (HaCat [1]) | max response (KB-3-1) 7.69% | max response (NIH3T3 [3]) -17.3% | outcome (HACAT [2]) | Potency (MCC-26)
active: Potency (UISO) 2.64 µM

Clc1ccc(C(c2ccc(Cl)cc2)n2cc[n+](CC(OCc3ccc(Cl)cc3Cl)c3ccc(Cl)cc3Cl)c2)cc1 (centres undefined)
active: Potency (HEK293) 14.8 µM | Potency (KB-3-1) 18.7 µM | Potency (MKL-1) 20.9 µM | Potency (MKL-2) 10.5 µM
inactive: Potency (MCC-13)

COc1ccc2c(Oc3ccc(NC(=O)c4c(C)n(CC(C)(C)O)n(-c5ccccc5)c4=O)cc3F)ccnc2c1
inactive: max response (HaCat [1]) 2.66% and -22.8% | max response (KB-3-1) -19.2% | Potency (MCC-13) | Potency (MCC-26) | Potency (MKL-1) | Potency (MKL-2) | Potency (WaGa) | Potency (C33A) | Potency (CAOV3)
active: Potency (NIH3T3 [3]) 8.33 µM and 10.3 µM

CCCCCN(C)CCC(O)(P(=O)(O)O)P(=O)(O)O
inactive: outcome (TAB109) | Potency (TAB165) | Potency (W2) | Potency (MCC-13) | Potency (MCC-26) | Potency (MKL-1) | Potency (MKL-2) | outcome (NIH3T3 [4]) | Potency (UISO) | Potency (WaGa)

CC=CCC(C)C(O)C1C(=O)NC(CC)C(=O)N(C)CC(=O)N(C)C(CC(C)C)C(=O)NC(C(C)C)C(=O)N(C)C(CC(C)C)C(=O)NC(C)C(=O)NC(C)C(=O)N(C)C(CC(C)C)C(=O)N(C)C(CC(C)C)C(=O)N(C)C(C(C)C)C(=O)N1C (centres undefined)
inactive: outcome (HACAT [2]) | Potency (MCC-13) | Potency (MCC-26) | Potency (MKL-1) | Potency (WaGa)

CC[C@@H]1C=C(C)C[C@H](C)C[C@H](OC)[C@H]2O[C@@](O)(C(=O)C(=O)N3CCCC[C@@H]3C(=O)O[C@H](C(C)=C[C@@H]3CC[C@H](Cl)[C@H](OC)C3)[C@H](C)[C@@H](O)CC1=O)[C@H](C)C[C@H]2OC
inactive: outcome (KB-3-1) | max response (NIH3T3 [3]) -7.01% | Potency (MCC-13) | Potency (MCC-26)
active: Potency (HEK293) 16.6 µM

Reference: PubChem BioAssay (NCATS)
